# Hits are enriched below; roughly 27% of the tested compounds scored in any of these assays.
# CYP2C9 inhib – inhibitors of human CYP2C9. 20% of 96,000 active. AID 777. CYP2C9 Supersomes, luciferin-H conversion, luminescence. inhibition, % at 5 µM;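 active means blocking of liver enzyme CYP2C9 beyond about 50% at 5 µM, limit read from the data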
# CYP2C19 activ – activators of human cytochrome P450 2C19 | P33261 | recombinant CYP2C19, luciferin-H EGE luminescence; active compounds read high; 0 = fully inhibited enzyme, 1 = untreated enzyme | activation factor at 5 µM | 96,000 tested, under 10 active;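 active means activation factor of at least 2 at 5 µM in the primary screen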;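 further: 0 = wells with 2.5 mM tranylcypromine and 1 = vehicle-only wells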
# Target sequence (P33261 whole entry, looked up): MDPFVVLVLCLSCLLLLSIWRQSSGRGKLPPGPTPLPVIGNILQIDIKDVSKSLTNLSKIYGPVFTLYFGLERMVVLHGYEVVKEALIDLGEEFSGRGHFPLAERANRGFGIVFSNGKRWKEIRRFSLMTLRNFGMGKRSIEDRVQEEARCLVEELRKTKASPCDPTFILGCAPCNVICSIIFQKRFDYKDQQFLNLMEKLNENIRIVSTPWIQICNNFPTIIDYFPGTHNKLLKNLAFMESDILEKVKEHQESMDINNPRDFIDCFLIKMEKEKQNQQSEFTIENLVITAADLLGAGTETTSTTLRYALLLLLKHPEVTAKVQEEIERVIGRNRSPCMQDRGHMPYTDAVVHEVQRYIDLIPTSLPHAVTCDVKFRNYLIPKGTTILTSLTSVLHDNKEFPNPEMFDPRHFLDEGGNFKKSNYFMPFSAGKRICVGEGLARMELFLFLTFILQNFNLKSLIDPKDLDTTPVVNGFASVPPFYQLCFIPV
# Cav32 inh – blocks human Cav3.2 T-type calcium channel. B-score at 10 µM. O95180. Cav3.2-expressing cells, Fluo-4 calcium fluorescence FDSS; active compounds read low. 4% of 100,000 active;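 active means single-dose well whose peak fluorescence ratio is a statistical outlier from its plate by either plate-standardised score or position-corrected B-score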
# CYP2C9 activ – CYP2C9 (human) activation; P11712; recombinant CYP2C9, luciferin-H conversion, luminescence; active compounds read high; factor 1 = untreated enzyme, 0 = blocked; activation factor at 5 µM; 1.4% of 96,000 active;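 active means activation factor of 2 or more for CYP2C9 at a 5 µM dose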;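 further: 0 = sulfaphenazole-blocked wells and 1 = vehicle-only wells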
# CYP2C19 inh – inhibitors of human CYP2C19. P33261. CYP2C19 Supersomes, luciferin-H EGE luminescence, 30 min. inhibition, % at 5 µM. 21% of 96,000 active;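 active means CYP2C19 inhibition above a set limit at 5 µM in the primary screen, cut at about 50% in these data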;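 further: plate controls were negative control wells for no effect and 2.5 mM tranylcypromine positive control for full effect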
# Starred values were filed as active, the others as inactive; . = not tested or not shown.
SMILES,CYP2C9 inhib,CYP2C19 activ,Cav32 inh,CYP2C9 activ,CYP2C19 inh
CC(C)Sc1nc2c(c(=O)n1C)SC(C)C2 (stereo not drawn),41,0.8,0.24,0.6,18
O=C(Cn1nnc2ccccc2c1=O)N1CCCc2ccccc21,7,0.8,0.002,0.9,20
CC1=NC(C(F)(F)F)(C(F)(F)F)C2=C(CC(C)(C)CC2=O)N1Cc1ccco1,54*,0.4,-0.072,0.5,56*
N#Cc1cccc(-n2nnnc2-c2ccc3c(c2)OCO3)c1,22,0,0.56,0.8,97*
COc1cccc(CNC(=O)Nc2cccs2)c1,54*,0.1,-0.76,0.5,86*
CC(=O)NC1C(=O)N(CCc2ccccc2)c2ccc(Br)cc21 (stereo not drawn),15,0.2,.,0.8,80*
CC1(C)CC(=O)C2=C(C1)N(c1ccccc1)C(N)=C(C#N)C2c1cccnc1 (stereo not drawn),50*,0.8,.,0.5,24
NC(=O)C1(N2CCCCC2)CCN(c2ccc3nnc(-c4ccccc4)n3n2)CC1,68*,0.2,1.8,0.3,78*
Clc1ccc(Oc2nnnn2-c2ccccc2)cc1,48,0.3,-2.4,0.5,73*
Cn1c(=O)c2c(nc(CN3CCCCC3)n2Cc2c(F)cccc2Cl)n(C)c1=O,.,.,0.19,.,.
Cc1ccc(-c2nnn(CC(=O)N(c3ccccc3F)C(C(=O)NCC3CCCO3)c3c[nH]c4ccccc34)n2)cc1 (stereo not drawn),75*,0.6,-7.1*,0.2,36
CC(C)(C)c1nnc2sc(SCCN3C(=O)c4ccccc4C3=O)nn2c1=O,47,0.8,-0.34,0.5,22
Cc1ccc(C)c2[nH]c(=O)c(C(c3nnnn3Cc3ccccc3)N3CCc4ccccc4C3)cc12 (stereo not drawn),73*,0.1,-0.94,0.3,85*
O=c1[nH]c2ccccc2n1CCCSCCCn1c(=O)[nH]c2ccccc21,88*,0.8,-1.2,0.1,16
CCOC(=O)C1CCN(C(=O)CCc2c(C)nc3c(-c4ccc(F)cc4)c(C)nn3c2C)CC1,12,0.9,0.089,0.9,9
Cc1cccc(C)c1NC(=O)C/C(N)=N/O,11,0.9,-0.014,0.9,13
CCOc1ccc(N2C(=O)CC(NCCc3ccncc3)C2=O)cc1 (stereo not drawn),35,0.5,0.055,0.6,52*
COC(=O)CCN(C(=O)C12CC3CC(CC(C3)C1)C2)c1ccccn1,16,0.9,0.6,0.8,14
N#CC1=C(N)Oc2cc(N)ccc2C1C1CCCCC1 (stereo not drawn),31,0.2,-0.81,0.7,84*
CCOC(=O)C(CC)/C(C)=N/NC(=O)c1ccc([N+](=O)[O-])cc1 (stereo not drawn),-1,0.7,0.68,1,26
CCCc1cc(-c2n[nH]c(C)c2-c2ccc(C(=O)OCC)o2)c(O)cc1O,99*,0,-1.7,0,97*
Cc1ccc(-n2c(SCC(=O)N3CCOCC3)nnc2-c2ccncc2)cc1,12,0.3,1.5,0.9,72*
Cc1ccccc1OCc1nc2ccccc2c(=O)n1NC(=O)c1ccco1,.,.,0.74,.,.
N#CC1=C(N)Oc2n[nH]c(-c3cccs3)c2C1c1cccs1 (stereo not drawn),15,1,-0.14,0.8,4
Cc1ccc(NC(=O)c2ccc(CSc3nccc(C)n3)cc2)cc1,64*,0.7,-0.29,0.4,32
SMILES,CYP2C9 inhib,CYP2C19 activ,Cav32 inh,CYP2C9 activ,CYP2C19 inh
O=C1CCN(Cc2nnnn2CC2CCCO2)c2ccccc2N1 (stereo not drawn),-9,1.1,-0.004,1.1,-10
Cc1ccc(S(=O)(=O)N2CCN(S(=O)(=O)c3ccc4c(c3)OCCO4)CC2)cc1,-10,1.1,-0.58,1.1,-14
COC(=O)CSc1cc(SCC(=O)OC)c(C#N)c(SCC(=O)OC)c1,52*,0.6,1.1,0.5,38
C=CCc1cccc(C2Nc3ccccc3C(=O)N2O)c1O (stereo not drawn),21,0.7,-9.8*,0.8,30
COC(=O)c1ccccc1NC(=O)CSc1nnc(-c2cccc(NC(C)=O)c2)n1C,39,0.1,0.25,0.6,94*
CCCCOC(=O)c1ccc(NC(=O)c2nn(C)cc2Br)cc1,.,.,-1.9,.,.
CCOc1ccccc1NC(=O)C(Sc1ccccc1)c1ccccc1 (stereo not drawn),-24,0.6,-1.2,1.2,40
Cc1cccc(NC(=O)CCN2C(=O)C3C4C=CC(C4)C3C2=O)n1 (stereo not drawn),-8,0.7,-0.38,1.1,28
Cc1cc(Nc2ccc(Br)cc2F)n2nc(C)nc2n1,.,.,0.067,.,.
CC(=O)N1c2c(cc(Br)cc2S(=O)(=O)N2CCN(C(=O)c3ccco3)CC2)CC1C (stereo not drawn),.,.,0.77,.,.
Cc1ccc(C(C(=O)NC2CCCC2)N(Cc2ccc3c(c2)OCO3)C(=O)Cc2cccs2)cc1 (stereo not drawn),.,.,-0.23,.,.
CCCn1nc2cc(C(=O)NCCc3ccc(C)cc3)ccc2c1OCC,26,0.8,-0.16,0.7,18
Cc1nc2nc3c(cn2n1)C(=O)CC(C)(C)C3,-36,0.9,0.6,1.4,8
CCOC(=O)C1(C)/C(=N/Nc2ccccc2Cl)C(=O)C(=O)N1c1ccccc1 (stereo not drawn),6,1,-4.9*,0.9,4
Cc1ccc(N(C)C(=O)N2CCN(S(=O)(=O)c3ccc(C)cc3)CC2)cc1,56*,0.1,-1.6,0.4,95*
CS(=O)(=O)N1CCN(c2ccccc2NC(=O)c2cccnc2Cl)CC1,4,0.9,1.4,1,7
CCC(C)(C)n1nnnc1C(c1cc2cc(OC)c(OC)cc2[nH]c1=O)N1CCc2ccccc21 (stereo not drawn),77*,0.5,-2.8,0.2,46
CCOC(=O)Cc1[nH]nc2c1C(c1ccoc1)C(C#N)=C(N)O2 (stereo not drawn),38,0.2,-0.055,0.6,77*
Cc1nn(CC(=O)NCc2cccc3ccccc23)c(=O)c2ccccc12,-115,1,0.75,2.2*,-1
O=C1C2=C(Nc3ccccc3SC2c2ccco2)c2ccccc21 (stereo not drawn),78*,0.8,-5.1*,0.2,19
Cn1c(=O)c2c(nc(SCC(=O)NCc3ccc4c(c3)OCO4)n2Cc2ccc(Cl)cc2)n(C)c1=O,.,.,-2.7,.,.
COc1ccccc1CNCc1cc(OC)c(OC)cc1OC,2,0.8,-0.62,1,18
CC(=O)N1CCc2cc(S(=O)(=O)NC(C(=O)Nc3ccc4c(c3)OCCO4)C(C)C)ccc21 (stereo not drawn),52*,0.6,-0.64,0.5,39
COc1ccc(Cl)cc1C(=O)Nc1ccc(NC(=O)c2ccco2)cc1,38,1,-0.077,0.6,4
CS(=O)(=O)N1CCCC(C(=O)N2CCc3ccccc3C2)C1 (stereo not drawn),2,0.9,0.79,1,13
CC(C)N(C(=O)CSc1nn2c(=O)c(C(C)(C)C)nnc2s1)c1ccccc1,89*,0.1,-10*,0.1,88*
CC(=O)C1=C(O)C(=O)N(CCNCCO)C1c1ccccc1 (stereo not drawn),0,1,0.74,1,0
CCCCn1nc2cc(C(=O)NC3CCc4ccccc43)ccc2c1OCC (stereo not drawn),56*,0.8,-0.79,0.4,18
Cc1nc(Cl)c(C(=O)NC(=O)Nc2cccc(C(F)(F)F)c2)c(C)c1[N+](=O)[O-],.,.,-0.044,.,.
